For one experiment, the system named is MCC-13. In words: qHTS assay to identify novel small-molecules to repurpose for Merkel cell carcinoma treatment (AID 1296009). Note: nearly all actives have a fitted effect of over 60% in size. Note: potency is the fitted concentration of half-maximal effect. Conditions: MCC and control cell lines, CellTiter-Glo viability, 72 h; series mostly up to 46 µM. In short, it runs like this:
(§1)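 Dose-response viability screen; 72 hr exposure at 37 degree celsius; CellTiter-Glo added, 10 min room temperature, luminescence read; RLUs scaled between no-cell and DMSO wells.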
For orientation: qHTS replaces the single test concentration by a dilution series.

For a further experiment, the system named is MCC-26. The description is as above. Conditions: MCC and control cell lines, CellTiter-Glo viability, 72 h; series mostly up to 46 µM. In short, it runs like this: as §1
In general terms: In ATP-based viability assays light output follows the ATP content of the culture.

For another experiment, the system named is MKL-1. Described as above. Conditions: MCC and control cell lines, CellTiter-Glo viability, 72 h; series mostly up to 46 µM. Put shortly: as §1
Another experiment has as its system MKL-2. The description is as above. Conditions: MCC and control cell lines, CellTiter-Glo viability, 72 h; series mostly up to 46 µM. In short, it runs like this:
as §1

The subject of the next experiment is UISO. The experiment is described as above. Conditions: MCC and control cell lines, CellTiter-Glo viability, 72 h; series mostly up to 46 µM. In short, it runs like this:
as §1

The next experiment relates to WaGa. The experiment is described as above. The following applies: MCC and control cell lines, CellTiter-Glo viability, 72 h; series mostly up to 46 µM. Put shortly: as §1
The test system of a further experiment is C33A. In words: Primary qHTS to identify gynecologic anti-cancer compounds using libraries of approved drugs and bioactive compounds (AID 1345084). Note: nearly all actives have a fitted effect of over 55% in size. The following applies: Gynecologic cancer cell panel viability, ATPlite luminescence, 48 h; series mostly up to 57.5 µM. In short, it runs like this: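 Cytotoxicity screen measuring ATP content by luciferase luminescence. Each compound is applied at five concentrations for 48 h at 37 C with 5% CO2.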

The test system of the next experiment is NIH3T3. The experiment is described as follows: qHTS assay to identify novel small-molecules to repurpose for Merkel cell carcinoma treatment (AID 1296009). Note: nearly all actives have a fitted effect of over 60% in size. Note: potency is the fitted concentration of half-maximal effect. The following applies: MCC and control cell lines, CellTiter-Glo viability, 72 h; at 44.8 µM (top of the series) unless noted. Put shortly: as §1

Records with an inconclusive call do not appear. Calls of active or inactive are those of the source. Calls come from the whole dose curve; as a rule, active = well fitted curve in the direction sought with a large enough effect; inconclusive = small, poorly fitted or top-dose-only effect, or another doubt; inactive = no such curve, though single readings can be large; an effect the other way counts as inactive or inconclusive.

`COc1cc(C[C@@H](C)N)c(OC)cc1Br`: the Potency entry in the experiment on MCC-13, in the experiment on MCC-26, in the experiment with MKL-1, in the experiment on MKL-2, in the experiment with UISO and in the experiment on WaGa was “inactive” in each case. Also, the Potency result with C33A is “inactive”.
Consider `CCCCCCCCC(=O)NCc1ccc(O)c(OC)c1`, for which the Potency result in the experiment on MCC-13, in the experiment on MCC-26, with MKL-1, in the experiment on MKL-2, with UISO and in the experiment with WaGa was “inactive” in each case.
For the compound `CC(C)(C)OC(=O)c1ncn2c1[C@@H]1CCCN1C(=O)c1c(Br)cccc1-2`, the Potency entry in the experiment on MCC-13, in the experiment with MCC-26, in the experiment with MKL-1, in the experiment with MKL-2, in the experiment on UISO and with WaGa was “inactive” in each case. Also, the Potency result with C33A is “inactive”. Also, the compound was classed as inactive in the experiment on NIH3T3.
On to `CCC(=O)OC1(c2ccccc2)CCN(C)CC1`, for which the Potency result with MCC-13, with MCC-26, in the experiment with MKL-1, with MKL-2, in the experiment on UISO and in the experiment on WaGa was “inactive” in each case. In addition, the Potency entry in the experiment on C33A was “inactive”.
Consider `ClCc1cccc(Cl)c1`, for which the Potency entry in the experiment on MCC-13, in the experiment on MCC-26, in the experiment on MKL-1, with MKL-2, in the experiment with UISO and in the experiment with WaGa was “inactive” in each case. In the experiment on C33A, the Potency entry is “inactive”.
For `CC(C)=CCN1CC[C@@]2(C)c3cc(O)ccc3C[C@@H]1[C@@H]2C`, the Potency entry in the experiment on MCC-13, in the experiment with MCC-26, with MKL-1, with MKL-2, with UISO and with C33A was “inactive” throughout.
`O=C(N[C@@H]1N=C(c2ccccc2F)c2cccc3c2N(CC3)C1=O)c1cc2ccccc2[nH]1`: the Potency result in the experiment on MCC-13, in the experiment with MCC-26, in the experiment on MKL-1, in the experiment with MKL-2 and in the experiment on WaGa was “inactive” each time. In addition, the Potency with UISO was 2.99 µM (active).
For `CC[C@H]1C[C@@H]2C[C@H]3c4[nH]c5ccc(OC)cc5c4CCN(C2)[C@@H]13`, the Potency entry in the experiment on MCC-13, with MCC-26 and with C33A was “inactive” each time. The Potency in the experiment on WaGa is 42.4 µM (active).

For the origin of these results see PubChem BioAssay (NCATS).
